Results filed as inconclusive are left out. A call without a number means that no potency is given here. The source made the active and inactive calls. Unless noted, calls come from the whole dose curve.
Key:
[1] = Natriuretic polypeptide receptor (hNpr1) antagonism - Pilot counterscreen GloSensor control cell line (AID 1347045); note: potency is the fitted concentration of half-maximal effect
Procedure, shortened: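 Luminescence was read before and 20 min after adding 50 uM SNP, which stimulates soluble guanylyl cyclase. The HEK293 cells expressing the GloSensor cGMP sensor had been preloaded with 2% reagent for 2 h and treated with compound.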

[2] = target: Atrial natriuretic peptide receptor 1 (Homo sapiens) (UniProt P16066); experiment: Natriuretic polypeptide receptor (hNpr1) antagonism - Pilot screen (AID 1347049);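 note: agonist-evoked cGMP luminescence read 20 min after hNppA addition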; note: potency is the fitted concentration of half-maximal effect
Chain of Atrial natriuretic peptide receptor 1 (Homo sapiens) (P16066 whole entry, looked up): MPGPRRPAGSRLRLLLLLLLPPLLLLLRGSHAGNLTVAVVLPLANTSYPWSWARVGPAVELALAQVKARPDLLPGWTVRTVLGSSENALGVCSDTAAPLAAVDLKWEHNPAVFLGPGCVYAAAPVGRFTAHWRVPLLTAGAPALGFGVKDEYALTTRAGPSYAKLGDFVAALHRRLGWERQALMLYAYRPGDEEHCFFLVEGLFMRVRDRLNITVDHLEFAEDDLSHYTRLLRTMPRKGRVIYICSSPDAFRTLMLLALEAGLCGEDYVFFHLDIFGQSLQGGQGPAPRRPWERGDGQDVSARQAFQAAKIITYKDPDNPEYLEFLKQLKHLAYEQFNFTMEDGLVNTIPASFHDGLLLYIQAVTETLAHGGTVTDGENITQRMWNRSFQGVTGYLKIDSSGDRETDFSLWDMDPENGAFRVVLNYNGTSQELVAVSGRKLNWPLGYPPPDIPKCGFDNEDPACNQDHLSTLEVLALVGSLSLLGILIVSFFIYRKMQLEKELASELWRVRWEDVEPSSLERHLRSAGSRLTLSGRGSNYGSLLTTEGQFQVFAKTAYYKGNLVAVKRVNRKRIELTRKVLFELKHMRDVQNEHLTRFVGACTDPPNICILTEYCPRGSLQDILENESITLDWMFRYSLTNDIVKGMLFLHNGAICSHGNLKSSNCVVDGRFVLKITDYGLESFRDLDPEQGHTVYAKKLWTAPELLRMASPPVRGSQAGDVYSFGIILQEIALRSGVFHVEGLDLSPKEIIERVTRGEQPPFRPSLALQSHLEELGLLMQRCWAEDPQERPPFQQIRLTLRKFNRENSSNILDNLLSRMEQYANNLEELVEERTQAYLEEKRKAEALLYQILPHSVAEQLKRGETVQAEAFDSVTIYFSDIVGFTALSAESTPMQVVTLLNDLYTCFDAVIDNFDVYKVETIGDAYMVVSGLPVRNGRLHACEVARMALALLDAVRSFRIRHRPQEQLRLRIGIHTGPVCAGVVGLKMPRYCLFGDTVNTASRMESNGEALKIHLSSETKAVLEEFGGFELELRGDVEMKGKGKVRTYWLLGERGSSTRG
Procedure, shortened: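 HEK293 cells co-expressing hNpr1 and the GloSensor pGS-40F cGMP luciferase sensor were preloaded with 2% GloSensor reagent for 2 h. Compounds were added for 30 min at room temperature, then cells were stimulated with 0.1 nM hNppA for 20 min before luminescence readout.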

[3] = target: Atrial natriuretic peptide receptor 2 (Homo sapiens) (UniProt P20594); experiment: Natriuretic polypeptide receptor (hNpr2) antagonism - Pilot subtype selectivity assay (AID 1347050); note: potency is the fitted concentration of half-maximal effect
Chain of Atrial natriuretic peptide receptor 2 (Homo sapiens) (P20594 whole entry, looked up): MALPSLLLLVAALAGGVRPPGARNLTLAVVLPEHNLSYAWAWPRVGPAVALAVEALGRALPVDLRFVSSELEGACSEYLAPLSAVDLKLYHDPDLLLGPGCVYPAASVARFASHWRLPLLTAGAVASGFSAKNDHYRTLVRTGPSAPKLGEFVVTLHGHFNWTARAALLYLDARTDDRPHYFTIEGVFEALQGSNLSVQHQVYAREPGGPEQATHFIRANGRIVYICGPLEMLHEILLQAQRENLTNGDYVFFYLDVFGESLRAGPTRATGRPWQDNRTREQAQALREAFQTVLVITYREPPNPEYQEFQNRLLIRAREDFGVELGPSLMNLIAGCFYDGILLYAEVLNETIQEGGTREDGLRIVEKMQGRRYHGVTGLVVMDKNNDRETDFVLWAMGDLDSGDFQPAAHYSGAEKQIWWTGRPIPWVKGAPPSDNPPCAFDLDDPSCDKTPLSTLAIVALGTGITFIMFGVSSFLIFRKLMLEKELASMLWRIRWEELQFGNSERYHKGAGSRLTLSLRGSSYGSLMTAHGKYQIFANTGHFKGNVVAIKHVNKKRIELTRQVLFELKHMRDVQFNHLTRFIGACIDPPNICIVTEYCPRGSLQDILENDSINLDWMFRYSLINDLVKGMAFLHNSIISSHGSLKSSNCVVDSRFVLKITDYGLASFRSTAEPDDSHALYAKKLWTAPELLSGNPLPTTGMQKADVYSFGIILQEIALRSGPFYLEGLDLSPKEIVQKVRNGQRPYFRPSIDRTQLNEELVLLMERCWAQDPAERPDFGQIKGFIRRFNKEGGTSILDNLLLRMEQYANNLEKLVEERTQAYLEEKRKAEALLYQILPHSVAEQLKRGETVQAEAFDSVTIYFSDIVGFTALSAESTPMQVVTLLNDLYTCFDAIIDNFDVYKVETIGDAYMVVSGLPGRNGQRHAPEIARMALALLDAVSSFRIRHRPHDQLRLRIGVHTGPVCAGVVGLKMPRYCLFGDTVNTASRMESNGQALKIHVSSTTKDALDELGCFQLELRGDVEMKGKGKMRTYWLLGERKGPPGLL
Procedure, shortened: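 cGMP-sensor HEK293/hNpr2 cells; 2% GloSensor reagent 2 h RT; compounds 30 min; baseline luminescence read; 1 nM hNppC agonist 20 min RT; final luminescence read by CCD camera. Antagonism = reduced post-agonist signal.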

[4] = NS1 protein of Zika virus - qHTS assay to identify small molecule inhibitors in human HEK 293 cells (AID 1347053; active = well fitted inhibition curve with a large enough effect; note: series mostly up to about 46 µM; nearly all actives have a fitted effect of over 55% in size)
Procedure, shortened: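 HEK 293; 20 h pre-culture, 37 C/5% CO2; cpd 1 h pre-infection; ZIKV MR766, MOI = 0.5, 24 h, 37 C; TR-FRET NS1 readout (two anti-NS1 Abs); norm. to no-virus vs infected.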

[5] = target: Tyrosine-protein phosphatase non-receptor type substrate 1 (Homo sapiens) + Leukocyte surface antigen CD47 (Homo sapiens) (UniProt P78324+Q08722); experiment: CD47-SIRPalpha protein protein interaction - LANCE assay qHTS validation (AID 1347057; active = well fitted curve in the direction sought with a large enough effect in the signal ratio, with a control signal flat, not every such curve was filed as active; the % refers to the signal ratio; note: series mostly up to about 38 µM)
Chain of Tyrosine-protein phosphatase non-receptor type substrate 1 (Homo sapiens) + Leukocyte surface antigen CD47 (Homo sapiens) (P78324 whole entry, looked up): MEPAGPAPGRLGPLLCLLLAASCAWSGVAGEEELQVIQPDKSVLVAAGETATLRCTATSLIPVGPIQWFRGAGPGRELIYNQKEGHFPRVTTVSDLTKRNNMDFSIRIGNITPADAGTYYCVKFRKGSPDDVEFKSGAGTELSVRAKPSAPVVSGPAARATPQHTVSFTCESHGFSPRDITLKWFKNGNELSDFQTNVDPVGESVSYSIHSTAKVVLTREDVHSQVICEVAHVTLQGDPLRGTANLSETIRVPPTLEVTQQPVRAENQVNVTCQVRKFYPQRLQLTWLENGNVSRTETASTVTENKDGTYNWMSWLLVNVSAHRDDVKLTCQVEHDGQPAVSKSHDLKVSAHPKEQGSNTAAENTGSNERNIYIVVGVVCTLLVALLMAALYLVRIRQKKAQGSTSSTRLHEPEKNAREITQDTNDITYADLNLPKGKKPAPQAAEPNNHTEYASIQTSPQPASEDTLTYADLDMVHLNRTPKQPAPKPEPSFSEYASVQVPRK
Chain of Tyrosine-protein phosphatase non-receptor type substrate 1 (Homo sapiens) + Leukocyte surface antigen CD47 (Homo sapiens) (Q08722 whole entry, looked up): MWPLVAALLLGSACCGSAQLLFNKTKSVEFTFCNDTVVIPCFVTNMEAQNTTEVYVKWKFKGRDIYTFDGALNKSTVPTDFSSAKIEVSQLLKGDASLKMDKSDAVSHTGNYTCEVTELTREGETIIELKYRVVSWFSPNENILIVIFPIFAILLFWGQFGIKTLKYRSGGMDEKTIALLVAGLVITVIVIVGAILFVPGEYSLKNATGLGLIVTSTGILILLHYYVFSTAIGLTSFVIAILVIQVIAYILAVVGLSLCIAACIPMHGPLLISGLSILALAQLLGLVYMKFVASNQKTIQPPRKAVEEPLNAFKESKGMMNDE
Procedure, shortened: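 First, His-tagged CD47 and Eu-labelled anti-His antibody met the compound for 30 min; next, site-specifically biotinylated SIRPalpha was added for 30 min; finally streptavidin-APC was added before reading the TR-FRET ratio.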

Row | Compound | Potency [1] | Potency [2] | Potency [3] | Potency [4] | Potency [5]
1 | O=C(O)CC[C@@H](C(=O)O)N1C(=O)c2ccccc2C1=O | inactive | inactive | inactive | inactive | inactive
2 | O=C1O/C(=C/Br)CCC1c1cccc2ccccc12 (configuration not stated) | 16.5 µM (active) | 19 µM (active) | 11.7 µM (active) |  | 
3 | CN1CCC[C@H]1c1cccnc1 | inactive | inactive | inactive |  | 
4 | CNC(=O)[C@H]1O[C@@H](n2cnc3c(NCc4cccc(I)c4)ncnc32)[C@H](O)[C@@H]1O | inactive | inactive | inactive | inactive | inactive
5 | NCCNC(=O)c1ncsc1-c1cccc(F)c1 | inactive | inactive | inactive |  | 
6 | Cc1ccc(O)c(N=Nc2ccccc2)n1 | 7.36 µM (active) | 16.9 µM (active) | 10.4 µM (active) |  | inactive
7 | CNC(=O)[C@H]1O[C@@H](n2cnc3c(NCc4ccc(N)cc4)ncnc32)[C@H](O)[C@@H]1O | inactive | inactive | inactive | inactive | inactive
8 | Cc1ccccc1CNc1ncnc2c1ncn2C1OC(CO)C(O)C1O (configuration not stated) | inactive | inactive | inactive |  | 
9 | Nc1ncnc2c1ncn2[C@@H]1O[C@H](COP(=O)(O)OP(=O)(O)OP(=O)(O)OP(=O)(O)OC[C@@H]2O[C@H](n3cnc4c(N)ncnc43)[C@@H](O)[C@H]2O)[C@@H](O)[C@H]1O | inactive | inactive | inactive | inactive | inactive
10 | NCCSSCCN | inactive | inactive | inactive | inactive | inactive
11 | CN(C)CCCO[C@@H]1[C@H]2OC(C)(C)O[C@H]2O[C@@H]1[C@H](O)CO | inactive | inactive | inactive |  | 
12 | O=C1NC(=O)/C(=C/c2ccc3nccnc3c2)S1 | inactive | inactive | inactive | inactive | inactive
13 | CN1C2CCC1CC(OC(=O)C(O)c1ccccc1)C2 (configuration not stated) | inactive | inactive | inactive | inactive | inactive
14 | N#C/C(=C\c1ccc(O)c(O)c1)C(=O)c1ccc(O)c(O)c1 | inactive | inactive | inactive | inactive | inactive
15 | CC(C)ON([C@@H](C(=O)NO)C(C)C)S(=O)(=O)c1ccc(-c2ccccc2)cc1 | inactive | inactive | inactive |  | 
16 | NC(CCCP(=O)(O)O)C(=O)O (configuration not stated) | inactive | inactive | inactive | inactive | inactive
17 | CN(C)c1ccc(/C=C2\C(=O)Nc3ccccc32)cc1 | 4.14 µM (active) | 1.2 µM (active) | 10.4 µM (active) | inactive | 
18 | C=CC(C)=C[C@@]1(C)SC(=O)C(C)=C1O | inactive | inactive | inactive | inactive | inactive
19 | CN1[C@@H](CC(=O)c2ccccc2)CCC[C@H]1C[C@H](O)c1ccccc1 | inactive | inactive | inactive | inactive | inactive
20 | CC1OC1P(=O)(O)O (configuration not stated) | inactive | inactive | inactive | inactive | inactive
21 | O=[N+]([O-])c1ccc(CSc2ncnc3c2ncn3[C@@H]2O[C@H](CO)[C@@H](O)[C@H]2O)cc1 | inactive | inactive | inactive | inactive | inactive
22 | O=C1/C(=C/c2ccsc2)CC/C1=C\c1cccs1 | 1.47 µM (active) | 6.01 µM (active) |  | inactive | inactive
23 | N=C(N)SCCc1ccc(CCSC(=N)N)cc1 | inactive |  | inactive |  | 
24 | NC(=O)C1=CN(C2OC(COP(=O)(O)OP(=O)(O)OC[C@H]3O[C@@H](n4cnc5c(N)ncnc54)[C@H](OP(=O)(O)O)[C@@H]3O)C(O)C2O)C=CC1 (some centres not stated) | inactive |  | inactive | inactive | inactive
25 | C=C[C@@H]1CN2CC[C@@H]1C[C@H]2[C@H](O)c1ccnc2ccc(OC)cc12 |  | inactive | inactive | inactive | 
26 | CCCCCCCCCCCCCCCC(=O)NCC(COP(=O)([O-])OCC[N+](C)(C)C)OCC (configuration not stated) | inactive |  | inactive |  | 
27 | CCCCCCCCCCCCCCCCCCNC(=O)OCC(COP(=O)([O-])OCC[n+]1ccsc1)OC (configuration not stated) |  | inactive | inactive |  | 
28 | CC(C)(C)c1ccc(S(=O)(=O)/C=C/C#N)cc1 | 6.56 µM (active) |  | 7.36 µM (active) |  | inactive
29 | COc1cc2nc(N3CCN(C(=O)OCc4ccccc4)C(C(=O)NC(C)(C)C)C3)nc(N)c2cc1OC (configuration not stated) | inactive |  | inactive |  | 
30 | NC(=S)c1ccc[n+]([C@@H]2O[C@@H](COP(=O)([O-])OP(=O)(O)OC[C@H]3O[C@@H](n4cnc5c(N)ncnc54)[C@H](OP(=O)(O)O)[C@@H]3O)C(O)C2O)c1 (some centres not stated) | inactive |  | inactive | inactive | inactive
